Results reported in PubChem BioAssay.
Activity calls are given as the source filed them. Unless noted, how the calls were made is not given here.

How the values were obtained:
[1] = test system: Wnt5a (protein binding on small-molecule microarray); assay: small molecules binding Wnt5a protein – biophysical, small-molecule microarray, 635/667 nm fluorescence, primary screen (AID 1142); conditions: 635 nm fluorescence, higher = more signal;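 further: fluorescence read at 667 nm with signal to noise per printed feature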
[2] = ATP-based viability of Huh7 replicon cells – cell-based, CellTiter-Glo luminescence, basal, 48 h, cytotoxicity control for HCV replication inhibitor project, primary screen (AID 1143); conditions: higher = more signal, called active from +8 up or from −8 down;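 further: Huh7 hepatoma cells carrying a hepatitis C replication reporter with no stimulus; test concentration not given here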
[3] = Pseudomonas biofilm growth suppression – PAO1 strain, BacTiter-Glo luminescence, LB-PBS, primary screen (AID 1144); conditions: P. aeruginosa PAO1 biofilm, 12 h, higher = more signal
[4] = basal CRE-LacZ reporter activity in PC12 – cell-based, unstimulated, primary screen (AID 1145); conditions: no forskolin, luminescence, 4.5 h, higher = more signal, called active from +8 up or from −8 down
[5] = forskolin-driven CRE-LacZ activity in PC12 – cell-based, CRE-LacZ reporter, forskolin-stimulated, primary screen (AID 1146); conditions: luminescence, 4.5 h, higher = more signal, called active from +8 up or from −8 down;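 further: PC12 cells with 6xCRE LacZ reporter stimulated by forskolin 10 µM; beta-galactosidase reporter signal reflecting CREB driven transcription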
[6] = biological target: Streptavidin (Streptomyces avidinii) (UniProt P22629); assay: compounds binding control protein streptavidin – biophysical, small-molecule microarray, 635/667 nm fluorescence, artefact control for SMM compound annotation, primary screen (AID 1147); conditions: higher = more signal;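 further: signal reflects streptavidin binding to arrayed compounds as a control protein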
[7] = probe aInhba binding on compound microarray – biochemical, small-molecule microarray, 635/667 nm fluorescence, primary screen (AID 1148); conditions: higher = more signal;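 further: score merges 667nm spot fluorescence with signal-to-noise for antibody binding to printed compounds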
[8] = biological target: Torsin-1A (Homo sapiens) (UniProt O14656); assay: TOR1A wild-type binding on microarray – cell lysate, small-molecule microarray, lysate, 635/667 nm, primary screen (AID 1149); conditions: COS7 hTOR1A-WT lysate, 635 nm fluorescence, higher = more signal
[9] = biological target: Torsin-1A (Homo sapiens) (UniProt O14656); assay: torsin A mutant lysate binding on microarrays – cell lysate, small-molecule microarray, COS7 lysate, 635/667 nm fluorescence, primary screen (AID 1150); conditions: COS7 hTOR1A mutant lysate, 635 nm fluorescence, higher = more signal;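 further: score pools 667 nm emission and signal to noise measuring lysate protein binding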
[10] = test system: Sonic hedgehog protein (Shh); assay: Sonic hedgehog microarray binding compounds – biochemical, small-molecule microarray, 635/667 nm fluorescence, primary screen (AID 1151); conditions: 635 nm fluorescence, higher = more signal;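 further: Shh protein binding to compounds spotted on small-molecule microarray slides; score combines spot fluorescence intensity with signal-to-noise across triplicate slides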

Chain of Streptavidin (Streptomyces avidinii) (P22629 whole entry, looked up): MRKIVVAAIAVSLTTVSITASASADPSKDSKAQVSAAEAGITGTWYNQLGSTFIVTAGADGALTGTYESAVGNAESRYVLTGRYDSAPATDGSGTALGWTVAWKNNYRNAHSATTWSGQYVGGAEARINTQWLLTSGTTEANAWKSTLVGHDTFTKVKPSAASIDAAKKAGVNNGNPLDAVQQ
Chain of Torsin-1A (Homo sapiens) (O14656 whole entry, looked up): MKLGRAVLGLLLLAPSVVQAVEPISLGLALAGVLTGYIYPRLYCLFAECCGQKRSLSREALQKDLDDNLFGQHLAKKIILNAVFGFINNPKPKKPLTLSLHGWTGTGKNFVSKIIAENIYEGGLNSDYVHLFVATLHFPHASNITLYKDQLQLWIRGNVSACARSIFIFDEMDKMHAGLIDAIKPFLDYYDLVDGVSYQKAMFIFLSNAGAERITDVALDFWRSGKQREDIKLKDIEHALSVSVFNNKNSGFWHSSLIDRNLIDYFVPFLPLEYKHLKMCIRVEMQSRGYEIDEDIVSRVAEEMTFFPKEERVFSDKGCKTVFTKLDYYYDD

Structure (SMILES) | composite z-score [1] | z-score [2] | z-score [3] | z-score [4] | z-score [5] | composite z-score [6] | composite z-score [7] | composite z-score [8] | composite z-score [9] | composite z-score [10]
CC#CCOCCC=C1c2ccccc2[C@@H](OC)[C@@H]1C | 0.179 | 0.447 (inactive) | -0.445 (inactive) | 1.42 (inactive) | -0.146 (inactive) | -0.534 | -0.122 | 0.147 | 0.481 | 0.584
COc1cccc([C@H]2Oc3ccc(OC)cc3C(=NO[C@@H](C)c3cc(-c4c(C)cc(C)cc4C)no3)[C@@H]2O)c1 | -0.556 | -0.686 (inactive) | 0.409 (inactive) | 1.42 (inactive) | 0.596 (inactive) | -0.756 | -0.23 | -1.26 | -0.489 | -2.3
C[C@@H]1C=CCC(=O)OC[C@H](C)C(=O)N[C@@H](Cc2ccccc2)C(=O)OC1 | 0.033 | -3.11 (inactive) | -1.23 (inactive) | 1.43 (inactive) | -0.846 (inactive) | -0.0535 | -0.0736 | 0.519 | 0.59 | 0.638
CCCCOC(OCCCC)C(O)CSc1ccc2ccccc2c1 (stereo not given) | 0.133 | -0.657 (inactive) | -0.315 (inactive) | 1.01 (inactive) | 0.257 (inactive) | 0.465 | -0.282 | 0.453 | -0.0078 | 0.789
O=C1[C@H]2[C@H]3[C@H](O)[C@H](O)CC(=NOCc4ccccc4)[C@H]3CC[C@H]2C(=O)N1C1CCCCC1 | -0.0056 | -1.79 (inactive) | 0.415 (inactive) | 0.52 (inactive) | -0.262 (inactive) | 0.457 | -0.0917 | 0.161 | 1.03 | 0.449
CC(C)[C@@H](OCc1ccccc1)[C@H](C)C=NOC[C@@H](O)[C@H]1O[C@@H]2OC(C)(C)O[C@@H]2[C@H]1O | 0.332 | 0.226 (inactive) | 0.0464 (inactive) | -0.408 (inactive) | 0.307 (inactive) | 1.61 | -0.0695 | 0.298 | 0.284 | 0.587
CO[C@@H]1COC(=O)[C@H](CCSC)NC(=O)CC=C[C@@H](C)COC(=O)[C@@H]2CCCN2C(=O)CC=C[C@H]1C | 0.186 | -0.501 (inactive) | 0.277 (inactive) | 0.0652 (inactive) | -1.38 (inactive) | -0.234 | -0.024 | 1.24 | 0.785 | 0.876
CC(C)=NO[C@@H](C)c1cn([C@H](CO)Cc2ccccc2)nn1 | 0.0949 | -0.172 (inactive) | -0.643 (inactive) | 0.573 (inactive) | -0.537 (inactive) | 0.561 | -0.0681 | 0.818 | 0.39 | 0.469
COc1ccc(COC(=O)NN=C2C[C@@H](O)[C@@H](O)[C@@H]3[C@@H]4C(=O)N(c5cccc(Oc6ccccc6)c5)C(=O)[C@@H]4CC[C@H]23)cc1 | -0.142 | -3.56 (inactive) | 0.111 (inactive) | -0.293 (inactive) | 0.505 (inactive) | 0.993 | -0.0375 | -0.135 | -0.144 | -1.44
O=C1[C@H]2[C@H]3[C@H](O)[C@H](O)CC(=NOC[C@@H](O)COCc4ccco4)[C@@H]3CC[C@H]2C(=O)N1Cc1ccccc1 | -0.0051 | -1.65 (inactive) | 0.969 (inactive) | -0.294 (inactive) | 0.183 (inactive) | -0.153 | -0.186 | 3.04 | 1.92 | 0.399
C=CC[C@@H]1C=C[C@H](ON=CC[C@@H]2C=C[C@H](OC(C)=O)[C@@H](COC(C)=O)O2)[C@@H](CO)O1 | 0.521 | 0.0101 (inactive) | -0.325 (inactive) | -1.21 (inactive) | -0.66 (inactive) | 1.54 | 0.113 | -0.161 | 0.259 | 0.925
COC(=O)[C@H](C)NC(=O)CCC1CC(OC(=O)NCc2cccc3ccccc23)CC2(CCCC(COC(=O)NCCc3ccccc3OC)O2)O1 (stereo not given in full) | 0.259 | -0.701 (inactive) | 0.326 (inactive) | 0.556 (inactive) | 0.684 (inactive) | 0.759 | -0.0361 | 0.475 | 0.406 | 0.963
C[C@@H]1CC[C@H]2C(=O)N3[C@@H](CC[C@@H](C)[C@@H]3c3ccc(Br)cc3)C(=O)N2[C@H]1c1ccc(Br)cc1 | 0.113 | -1.1 (inactive) | 1.21 (inactive) | 0.198 (inactive) | 0.929 (inactive) | 0.146 | -0.0719 | 1.05 | 0.626 | 0.233
CC(CCN1CCCc2nc(C)c(C)cc21)=NOC[C@@H](O)COCc1ccco1 | 0.516 | -0.244 (inactive) | -0.837 (inactive) | -0.0638 (inactive) | -0.175 (inactive) | 0.0849 | 1.26 | 4.39 | 4.29 | 2.5
COC(=O)[C@H](C)NC(=O)CCC1CC(OC(=O)NCc2cccc3ccccc23)CC2(CCCC(COC(=O)NCCCN3CCCC3=O)O2)O1 (stereo not given in full) | 0.205 | -0.0671 (inactive) | -1.07 (inactive) | -0.438 (inactive) | -0.178 (inactive) | 0.865 | -0.152 | 0.519 | 0.745 | 0.608
O=C1C[C@@H](O)[C@@H](O)[C@@H]2[C@@H]3C(=O)N(Cc4ccccc4)C(=O)[C@@H]3CC[C@H]12 | 0.0217 | -0.3 (inactive) | -0.473 (inactive) | -0.293 (inactive) | -0.497 (inactive) | 0.636 | -0.0719 | 0.176 | 0.37 | 0.718
CC(=O)OC[C@H]1O[C@H](CC=NO[C@@H](C)c2cn([C@H](CO)Cc3ccccc3)nn2)C=C[C@@H]1OC(C)=O | 0.0065 | -2.35 (inactive) | -0.902 (inactive) | 1.67 (inactive) | 0.114 (inactive) | 0.777 | -0.0963 | 0.542 | 0.692 | 0.911
CC(=O)OC[C@H]1O[C@@H](ON=C(C)CCN2CCCCc3nc(C)c(C)cc32)[C@H](OC(C)=O)[C@@H](OC(C)=O)[C@@H]1OC(C)=O | 0.752 | -2.39 (inactive) | 0.0375 (inactive) | 2.32 (inactive) | -0.494 (inactive) | -0.452 | 0.144 | 0.987 | 1.12 | 1.64
CON=C(C)CCN1CCc2nc(-c3ccccc3)c(-c3ccccc3)cc2C1 | -0.0635 | -4.2 (inactive) | -0.925 (inactive) | 2.22 (inactive) | -0.55 (inactive) | 1.33 | -0.05 | 0.254 | 0.007 | 0.872
CC(C)CN1CCc2nc(-c3ccccc3)c3c(c2C1)CO[C@@H](C)C3 | 0.379 | -0.718 (inactive) | -0.876 (inactive) | 9.42 (active) | -1.44 (inactive) | 0.235 | 0.115 | 0.0937 | 0.571 | 0.421
O=C(NN=C1C[C@@H](O)[C@@H](O)[C@@H]2[C@@H]3C(=O)N(Cc4ccc5c(c4)OCO5)C(=O)[C@@H]3CC[C@@H]12)OCc1ccccc1 | -0.0565 | -3.46 (inactive) | 0.156 (inactive) | 1.06 (inactive) | 0.0698 (inactive) | 0.485 | -0.183 | 0.234 | -0.0136 | -0.806
CCOC(=O)[C@H](CC(C)C)NC(=O)CCC1CC(OC(=O)NCCc2ccc(F)cc2)CC2(CCCC(COC(=O)NCc3cccc4ccccc34)O2)O1 (stereo not given in full) | -0.165 | -0.731 (inactive) | -0.596 (inactive) | -0.889 (inactive) | 1.01 (inactive) | 1.57 | -0.131 | -0.169 | 0.184 | 0.601
CCOC(=O)CCN1C(=O)[C@H]2[C@H]3[C@H](O)[C@H](O)CC(=O)[C@@H]3CC[C@H]2C1=O | 0.352 | -0.19 (inactive) | -0.401 (inactive) | 0.527 (inactive) | -0.671 (inactive) | 0.182 | -0.179 | 0.205 | 0.5 | 0.757
CO[C@H]1COC(=O)CCC[C@H](C)[C@@H](OC)COC(=O)CC=C[C@@H]1C | -0.0982 | -0.0992 (inactive) | 0.132 (inactive) | -0.394 (inactive) | -0.24 (inactive) | -0.256 | -0.128 | 0.0956 | 0.861 | 1.34
CCN1C(=O)[C@H]2[C@H]3[C@H](O)[C@H](O)CC(=NO[C@H](C)c4cn([C@H](CO)Cc5ccccc5)nn4)[C@@H]3CC[C@H]2C1=O | 0.217 | 0.399 (inactive) | 1.05 (inactive) | -0.385 (inactive) | -0.228 (inactive) | 0.307 | -0.105 | 0.265 | 0.556 | 0.742
COCC#Cc1ccc([C@@H]2N[C@H](C(=O)O)CC[C@H]2C)cc1 | -0.0223 | -1.23 (inactive) | -1.73 (inactive) | -0.0755 (inactive) | -1.56 (inactive) | 0.0402 | -0.024 | 0.24 | 0.0923 | 0.742
COC(=O)CC=C[C@@H](C)[C@@H](C=NOC[C@@H](O)COCc1ccco1)NS(=O)(=O)c1ccc(C)cc1 | 0.102 | 0.0032 (inactive) | 0.91 (inactive) | -0.715 (inactive) | -0.0491 (inactive) | -0.601 | -0.209 | 1.11 | 1.24 | 1.89
COC(=O)C1=C(C)N(Cc2ccccc2)C2=C3C(=O)OCC[C@@H]3[C@@](O)(C(=O)OC)C(=O)N2[C@@H]1c1ccccc1 | 0.226 | -0.0119 (inactive) | -0.356 (inactive) | 4.9 (inactive) | -1.1 (inactive) | 0.299 | -0.0221 | -0.154 | 0.319 | 0.404
C[C@@H](c1ccccc1)N1C(=O)[C@H]2[C@H]3[C@H](O)[C@H](O)CC(=NOCc4ccccc4)[C@@H]3CC[C@H]2C1=O | 0.0765 | 0.039 (inactive) | 1.01 (inactive) | 0.242 (inactive) | -0.166 (inactive) | 0.665 | -0.0762 | -0.407 | -0.325 | -0.742
CCOC(=O)NN=C1C[C@@H](O)[C@@H](O)[C@@H]2[C@@H]3C(=O)N(c4ccc(F)cc4F)C(=O)[C@@H]3CC[C@H]12 | 0.199 | -4.03 (inactive) | -1.05 (inactive) | -0.296 (inactive) | 0.409 (inactive) | -0.0442 | -0.0962 | 0.49 | 0.381 | 0.404
